Our source for the growth values is PubChem BioAssay (NCI).

About 83,000 compounds went through this panel and 20% of them were active in at least one assay; those are over-represented in the sample as a whole.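 Interpretation: 100, growth as untreated; towards 0, rising growth inhibition; 0, no net growth; 0 to -100, cell death. Compounds scoring below 10 were considered active.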 Unmarked numbers belong to inactive results. Activity calls are given as the source filed them.

What all share (assay): NCI-60 one-dose screen, 48 h (100 = growth as untreated, 0 = no growth, -100 = all killed)
Test [1] has as its system HCT-15 colon. As to conditions: 10 µM unless noted.
Test [2] relates to HT29 colon. The following applies: 10 µM unless noted.
For test [3], the system named is SNB-75 CNS. As to conditions: 10 µM unless noted.
The test system of test [4] is SNB-19 CNS. The following applies: 10 µM unless noted.
Test [5] concerns U251 CNS. The following applies: 10 µM unless noted.
For test [6], the system named is PC-3 prostate. As to conditions: 10 µM unless noted.
The subject of test [7] is SK-MEL-5 melanoma. As to conditions: 10 µM unless noted.
Test [8] concerns UACC-62 melanoma. The following applies: 10 µM unless noted.
Test [9] concerns LOX IMVI melanoma. As to conditions: 10 µM.
For test [10], the system named is SK-MEL-28 melanoma. The following applies: 10 µM unless noted.
In test [11] the test system is SK-MEL-2 melanoma. The following applies: 10 µM unless noted.
The subject of test [12] is EKVX NSCLC. The following applies: 10 µM unless noted.
The test system of test [13] is UO-31 renal. The following applies: 10 µM unless noted.
Test [14] relates to TK-10 renal. The following applies: 10 µM unless noted.
Test [15] relates to ACHN renal. The following applies: 10 µM unless noted.
For test [16], the system named is CAKI-1 renal. The following applies: 10 µM unless noted.
Test [17] has as its system A498 renal. As to conditions: 10 µM unless noted.
Test [18] concerns CCRF-CEM leukemia. The following applies: 10 µM unless noted.
The subject of test [19] is MOLT-4 leukemia. The following applies: 10 µM unless noted.
The subject of test [20] is SN12C renal. As to conditions: 10 µM unless noted.

As to `O=C(c1ccccc1O)N1CCCC1`, the growth is 99.2% in test [1]; 93% in test [2]; 88% in test [3]; 97.2% in [4]; 89.8% in [5]; 84.4% in test [6]. In addition, the growth was 105% in test [7]; 100% in [8]; 99.7% in [9]; 98.5% in [10]; 92.9% in test [11]; 97.5% in [12]. For the same compound, the growth in test [13] is 91.9%; in test [14], 96.5%; in [15], 94.4%; in test [16], 94.8%; in test [17] it was 91.9%; in [18], 100%. In addition, in [19], the growth is 98.6%.
As to `COC1OC(COC(C)=O)C(OC(C)=O)C(OC(C)=O)C1OC(C)=O` (configuration not stated), the growth in [1] was 97.2%; in [2] it was 95.5%; in test [3] it was 95.7%; in test [4], 102%; in [5] it was 102%; in test [6], 87.2%. The growth was 117% in [7]; 86.5% in test [8]; 98.5% in test [9]; 94.2% in [10]; 101% in [11]; 93% in [12]. The growth is 99.3% in test [13]; 104% in test [14]; 88.8% in test [17]; 95.9% in test [18]; 96.3% in test [19].
Consider `CC(C)(C)NCCC(O)c1cc(C(F)(F)F)nc2c(C(F)(F)F)cccc12` (configuration not stated), for which the growth was 79.2% in [1]; 66.5% in test [2]; 78.2% in test [3]; 87.2% in test [4]; 54.3% in [5]; 55.3% in test [6]. Also, the growth was 81.8% in test [7]; 74.7% in test [8]; 1.78% (active) in [9]; 117% in test [10]; 102% in test [11]; 86.7% in [12]. In addition, the growth was 84.7% in [20]; 45.7% in test [13]; 82.9% in [14]; 75.4% in [16]; 33.3% in [17]; 94.5% in test [18]. The growth in [19] is 89.6%.
Take `N#Cc1ccc2nc[nH]c2c1`: the growth in test [1] was 106%; in [2], 112%; in test [3], 95.5%; in test [4] it was 111%; in test [5] it was 101%; in [6], 105%. Besides, the growth was 102% in [7]; 105% in [8]; 101% in test [9]; 108% in test [10]; 102% in [11]; 104% in test [12]. The growth in test [20] is 110%; in [13] it was 91.4%; in [14], 108%; in test [16] it was 95%; in test [18], 115%; in [19], 109%.
Regarding `CC1(C)CC(=O)C=C(N)C1`, the growth in test [1] was 102%; in test [2], 96.1%; in [3], 76.1%; in [4] it was 105%; in [5], 98.8%; in test [6] it was 93%. Further, the growth in test [7] was 131%; in test [8], 98.5%; in test [9] it was 98.1%; in [10], 104%; in test [11] it was 98.4%; in test [12], 60.3%. The growth in [20] was 99.3%; in test [13], 85.7%; in test [14], 99.2%; in [16], 85.1%; in test [17], 85.1%; in [18], 124%. In addition, the growth in [19] was 59.5%.
With `C=CC(=O)OC1CCC(C(C)(C)CC)CC1` (configuration not stated), the growth is 98.2% in test [1]; 112% in test [2]; 95.4% in test [3]; 109% in [4]; 116% in test [5]; 104% in [6]. Also, the growth in test [7] was 104%; in [8], 109%; in test [9], 101%; in test [10], 110%; in [11], 108%; in test [12], 117%. The growth is 83.9% in test [13]; 101% in [14]; 110% in test [15]; 115% in [16]; 87.2% in test [17]; 106% in [18]. Moreover, the growth in test [19] was 107%.
Take `OCc1cccnc1`: the growth was 92.4% in test [1]; 107% in test [2]; 102% in test [3]; 96.8% in test [4]; 91.8% in test [5]; 94.7% in [6]. For the same compound, the growth is 116% in test [7]; 103% in test [8]; 104% in [9]; 111% in [10]; 94% in test [11]; 107% in test [12]. Besides, the growth in test [13] was 81.7%; in test [14], 102%; in test [15], 102%; in test [16], 35.5%; in [18], 92.1%; in [19], 109%.
For `S=CN1CCCCC1`, the growth in test [1] is 99.9%; in test [2] it was 108%; in test [3] it was 93.2%; in test [4] it was 109%; in [5], 89.1%; in test [6], 99.3%. Further, the growth is 104% in [7]; 106% in [8]; 99% in test [9]; 103% in [10]; 124% in test [11]; 96.7% in [12]. In addition, the growth in test [20] was 103%; in [13], 89.1%; in test [14], 110%; in [16], 97.2%; in test [17], 105%; in test [18], 110%. Further, the growth in test [19] is 109%.
Regarding `CC1(c2ccccc2)CO1` (configuration not stated), the growth in test [1] is 102%; in test [2], 112%; in test [3], 89.9%; in test [4], 102%; in [5], 97.6%; in test [6], 104%. Further, the growth in test [7] is 105%; in test [8], 104%; in test [9], 103%; in test [10], 105%; in test [11], 107%; in test [12], 111%. Further, the growth in test [13] is 85.8%; in test [14], 102%; in test [15] it was 102%; in [16] it was 107%; in test [17] it was 131%; in test [18], 97.7%. Moreover, the growth in test [19] was 99.6%.
